Measured values taken from PubChem BioAssay AID463212 (Sanford-Burnham Center for Chemical Genomics, 2010).
Several values for one entry are separate records, joined by “and”; a condition that tells them apart may be missing. Equal values may be shown once. In all, about 330,000 compounds went through this assay and about 4,400 (1.3%) were called active.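 The calls were made as follows: active = growth inhibition of the mutant yeast at or above 50%; inactive = the rest.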 Only a selection was taken, and actives are over-represented in it overall.

Assay: growth inhibition of tim23-1 ts yeast – luminescence, uHTS, primary screen (AID 463212);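 also: temperature-sensitive mutant grown at 25 °C; plate controls were DMSO-treated mutant yeast for no effect and medium wells lacking yeast for full effect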
Conditions: S. cerevisiae tim23-1 growth, BacTiter-Glo luminescence, 24 h; at 20 µM; hits give high values

inhibition, inactive:
Cc1ccc(NNC(=O)c2c(F)cccc2Cl)cc1Cl 44.2%
CCc1cccc(C)c1N1C(=O)CN(Cc2ccccc2)C1=S 46.7%
FC(F)(F)c1cccc(NC(=S)Nc2cccc(Cl)c2)c1 46.1%
Fc1ccccc1/C=C1\CCCC2=C1Nc1ncnn1C2c1ccccc1F (configuration not stated) 34%
CCCc1cc(C(=O)Nc2ccc(Cl)cn2)cs1 33%
O=C(N/N=C/c1ccco1)c1csc2c1CCCC2 22.8%
CN(c1ccccc1)S(=O)(=O)c1cccc(NC(=O)Cc2c(F)cccc2Cl)c1 23.3%
CC1CCN(C(=S)c2cccc([N+](=O)[O-])c2)CC1 21.4%
O=C(NCCSc1ncc(-c2ccccc2)[nH]1)c1ccco1 -8.72%
O=C(/C=C/c1c(F)cccc1Cl)Nc1nn[nH]n1 9.19%
Cn1c(Nc2ccccc2)cc(=O)n(C)c1=O 6.86%
Cc1ccc2nc(SCC(=O)N3CC(C)OC(C)C3)nc(=O)n2c1 (configuration not stated) 10.2%
O=C(N/N=C/c1cccnc1)c1ccc(NC(=O)c2ccc(F)cc2)cc1 4.04%
COc1cccc(CN2CCN(Cc3ccc4cccc(F)c4n3)CC2CCO)c1 (configuration not stated) 6.61%
Cc1cc(/C=C(/C#N)C(=O)Nc2ccc(Cl)cc2)c(C)n1-c1cccnc1 5.94%
CC(=O)N1c2ccc(S(=O)(=O)N3CCCC(C(=O)Nc4cccc(F)c4)C3)cc2CC1C (configuration not stated) 19.4%
Cc1ccc(N=Cc2c(O)n(-c3nccs3)c(=O)c3ccccc23)c(C)c1 -3.15%
Cc1ccccc1C(=O)NC(=S)Nc1ccc(N2CCN(C(=O)c3ccccc3)CC2)cc1 -0.446%
CC1=C(C(=O)OCC2CCCCC2)C(c2ccc(F)cc2)NC(=O)N1 (configuration not stated) 23.5%
COc1ccc(NC(=O)C2=C(C)NC(=O)NC2c2ccccc2[N+](=O)[O-])cc1 (configuration not stated) 1.02%
O=C(COc1ccc(Cl)cc1Cl)N/N=C/c1ccccn1 39%
O=C1OCCN1C(=O)[C@H]1[C@H](c2ccccc2)C(c2ccc(F)cc2)=NN1c1ccccc1 49.4%
COc1ccc2c(c1)O/C(=C\c1ccccc1O)C2=O 0.978%
CSc1ccccc1-c1nnc(-c2ccc(Cl)cc2)o1 21.3%
O=C(/C(=C/c1cccc(Cl)c1)c1nc2ccccc2[nH]1)c1ccccc1 44.9%
CC/C(O)=C1\C(=O)CC(C)(C)CC1=NCCc1nc2ccccc2[nH]1 -7.57%
O=[N+]([O-])c1ccc2nc(-c3ccccn3)[nH]c2c1 46.5%
Cc1cc(=O)cc(C)n1-c1ccc(Cl)c(Cl)c1 1.14%
CSCC[C@H](NC(=O)N1CCn2c1nc1ccccc12)C(=O)NCc1ccc2c(c1)OCO2 -0.587%
Cc1nn(-c2ccccc2)c(C)c1/C=C/C(=O)OC(C)C(N)=O (configuration not stated) 10.4%
CCSc1sc(CC)cc1C=O -3.29%
Cc1cc(C(=O)OC(C)C(=O)NC2CCCCC2C)c(C)o1 (configuration not stated) -5.23%
O=C(NCc1ccc2c(c1)OCO2)C1CCCN(S(=O)(=O)c2cccs2)C1 (configuration not stated) 7.36%
C=CCn1nc(-c2ccccc2)c2c(C)onc2c1=O 6.39%
CCCCCNC(=O)C1c2ccccc2Oc2ccccc21 18.6%
O=C(CN1CCN(c2ccc(F)cc2)CC1)Nc1ccccc1 7.47%
COC(=O)CSC1=C(C#N)C(c2ccccc2OC)C(C(=O)OC)C(=O)N1 (configuration not stated) 12.9%
O=C(Nc1nnc(CCOCCOCCc2nnc(NC(=O)c3ccco3)s2)s1)c1ccco1 -4.68%
C/C(=N\N(C)C)c1ccc(OCCOc2ccc([N+](=O)[O-])cc2)cc1 20.4%
CC1CCN(C2=NC(=O)/C(=C/c3ccc(O)cc3)S2)CC1 31.9%
O=C1C(C=NCC2CCCO2)=C(O)c2ccccc21 (configuration not stated) 6.49%
COC(=O)C(C)NC(=O)COc1ccc2ccccc2c1 (configuration not stated) 7.67%
CN(CCC1CCOCC1)C(=O)CC1C(=O)NCCN1Cc1cccc(F)c1 (configuration not stated) -8.17%
CC(=O)Nc1ccc(S(=O)(=O)NC2(C(F)(F)F)C(=O)NC(C)=C2C#N)cc1 (configuration not stated) 10.8%
N#C/C(=C\c1ccc(O)c(O)c1)C(=O)NCc1ccccc1 12.3%
C=CCn1c(P(C)(=O)O)nc2ccccc21 5.79% and -9.61%
O=C(c1ccco1)N1CCN(C(=O)c2cc(-c3ccccc3F)no2)CC1 19.6%
O=C(COC(=O)C1CCCCC1)Nc1ccc([N+](=O)[O-])cc1 2.5%
CC1(C)C2CCC1(C)C(OC(=O)CCn1ccnc1)C2 (configuration not stated) 13.1%
COc1cccc(CNC(=O)C2CCCN(S(=O)(=O)N3CC(C)CC(C)C3)C2)c1 (configuration not stated) 27.8%
COc1cc(N2C(=O)CSC2=S)cc(OC)c1OC 23.9%
Cc1ccc(C(=O)Oc2ccc(C(=S)N3CCOCC3)cc2)cc1 -1.92%
C#CCOc1ccc(/C=C2/C(=O)ON=C2C)cc1OCC 28.2%
CC1=NN(C(N)=S)C(=O)C1N=Nc1cc(Cl)ccc1Cl (configuration not stated) 36.9%
O=C(Nc1cccc(-c2nc3ncccc3o2)c1)c1ccco1 4.7%
COC(=O)c1sccc1NC(=S)Nc1ccc(C)cc1 22.6%
O=C(NC1CCCCCC1)C1CCN(C(=O)c2ccc(Cl)cc2)CC1 15.7%
c1ccc(-c2nnc(N3CCOCC3)c3ccccc23)cc1 -18.2%
Cc1ccc(S(=O)(=O)NC(=O)N2CCCN(Cc3ccc(F)cc3)CC2)cc1 -9.12%
COC(=O)CNC(=O)c1cc(-c2ccncc2)nc2ccccc12 10.9%
Cc1ccc(-n2c(=O)c(C#N)cc3c(=O)n4ccccc4nc32)cc1C -9.74%
COc1ccc(NC(=O)CSc2nc(NS(=O)(=O)c3ccc(C)cc3)cc(=O)[nH]2)cc1 2.94%
CCOc1cccc(=O)c2c(C)n(CC3CCCO3)c(C)c12 (configuration not stated) -1.14%
O=C(C[C@H]1C(=O)N(c2ccc(F)c(F)c2)C[C@@H]1Cc1ccccc1)Nc1ccccc1 13.5%
COc1ccc2nc3n(c(=O)c2c1)-c1cc(C)ccc1C(=O)NC3Cc1ccc(O)cc1 (configuration not stated) -6.13%
O=C(c1ccco1)N1CCN(C(=O)C2CCCN(S(=O)(=O)c3cccc4nsnc34)C2)CC1 (configuration not stated) 9.26%
Cc1ccc(C(=O)NC23CC4CC(CC(C4)C2)C3)c(Cl)c1 20.2%
N#Cc1ccc(C(c2ccc(C#N)cc2)n2cncn2)cc1 9.59%
CCOC(=O)c1c(NC(=O)c2ccc(S(=O)(=O)N(C)CC3CCCO3)cc2)sc2c1CC(C)(C)NC2(C)C (configuration not stated) 24%
CCCc1cc(=O)[nH]c(SCC(=O)N2C(C)CCCC2C)n1 (configuration not stated) 0.431%
O=C(NCCCN1CCOCC1)c1cc(-c2cccc(O)c2)on1 -0.573%
COCCOCCn1cnc2ccccc21 2.15%
CC1(C)COC(c2cccn2Cc2ccccc2Cl)=N1 2.43%
CC(C)Cc1ccc(C(C)C(=N)N)cc1 (configuration not stated) 3.35%

inhibition, active:
COc1ccc(CS(=O)/C(Cl)=C(/Cl)C(=O)Nc2ccc(OC)nc2)cc1 (configuration not stated) 85.7%
O=C1Nc2ccccc2/C1=C/c1ccnc2ccccc12 51.2%
CC1CCC2CCCCC2N1C(=O)c1cc([N+](=O)[O-])cc([N+](=O)[O-])c1 (configuration not stated) 51.9%
N/C(=N\OC(=O)c1cc(-c2ccccc2)nc2ccccc12)c1ccncc1 79.2%
Cn1c(=O)c(C(=O)Nc2ncccn2)c(O)c2ccccc21 60%
O=C(N[C@H]1C/C=C\C(c2cccc(F)c2)N(Cc2ccccc2)C(=O)C1)OCC1c2ccccc2-c2ccccc21 (some centres not stated) 59.7%
CCCNc1ncnc2sc(C)c(C)c12 58.6%
O=C(NC(=S)Nc1cccc2c(O)cccc12)c1cccc(Br)c1 68.6%
Cc1cccc(NC(=S)Nc2ccc(Cl)c(Cl)c2)c1 60.8%
Cc1cccc(Nc2nc(-c3ccccc3)cs2)n1 55.1%
O=C1c2cccc3c([N+](=O)[O-])ccc(c23)C(=O)N1CC1CCCO1 (configuration not stated) 87%
Cc1ccc(-c2nn(C(C)(C)C)c3ncnc(N)c23)cc1 57.5%
COC(=O)c1c(NC(=O)COc2ccc(Cl)cc2Cl)sc2c1CC(C)(C)NC2(C)C 60.1%
O=C(N/N=C\c1cc(Br)c(Br)o1)C1COc2ccccc2O1 (configuration not stated) 50.2%
Nc1ccccc1SC(C[N+](=O)[O-])c1ccccc1 (configuration not stated) 81.4%
O=[N+]([O-])c1ccc(C=Nc2ccc(Cl)cc2Cl)s1 60.2%
O=C(COC(=O)c1ccc(O)cc1O)c1ccc2c(c1)OCCO2 59%
Cc1ccc(C(=O)COc2cccc(NC(=O)c3ccco3)c2)cc1 54.5%
